Source: PubChem BioAssay (Tox21)
Several values for one entry are separate records, joined by “and”; a condition that tells them apart may be missing. Identical values can stand only once. Records with an inconclusive call do not appear. Where a call stands in place of a potency, no number is given. More than one record can exist for a structure, and the calls need not agree. Activity calls are given as the source filed them. Unless noted, calls come from the whole dose curve; as a rule, active = well fitted curve in the direction sought with a large enough effect in the repeat runs; inconclusive = weak or mixed curves; inactive = no such curve, though single readings can be large; an effect the other way counts as inactive or inconclusive.

Tests used:
[1] = qHTS assay to identify small molecule antagonists of the glucocorticoid receptor (GR) signaling pathway - cell viability counter screen (AID 720693); note: nearly all actives have a fitted effect of over 55% in size
[2] = qHTS assay for identifying genotoxic compounds that show differential cytotoxicity against isogenic chicken DT40 cell lines with known DNA damage response pathways - wild type cell line (AID 743012); note: nearly all actives have a fitted effect of over 60% in size; note: potency is the fitted concentration of half-maximal effect
How it was run: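 Wild-type DT40 cells (300/well) exposed to compounds for 40 hours at 37 C/5% CO2. Viability read by CellTiter-Glo luminescence after 30 min at room temperature.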

[3] = qHTS assay for identifying genotoxic compounds that show differential cytotoxicity against isogenic chicken DT40 cell lines with known DNA damage response pathways - Rev3 mutant cell line (AID 743014); note: nearly all actives have a fitted effect of over 55% in size; note: potency is the fitted concentration of half-maximal effect
[4] = qHTS assay for identifying genotoxic compounds that show differential cytotoxicity against isogenic chicken DT40 cell lines with known DNA damage response pathways - Rad54/Ku70 mutant cell line (AID 743015); note: nearly all actives have a fitted effect of over 60% in size; note: potency is the fitted concentration of half-maximal effect
[5] = qHTS assay to identify small molecule antagonists of the androgen receptor (AR) signaling pathway - cell viability counter screen (AID 743033; note: nearly all actives have a fitted effect of over 45% in size)
[6] = qHTS assay to identify small molecule antagonists of the androgen receptor (AR) signaling pathway using the MDA cell line - cell viability counter screen (AID 743041; note: nearly all actives have a fitted effect of over 45% in size)
How it was run: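 Viability counter screen run alongside the AR antagonist reporter: cells seeded 5 h before compound, R1881 added, 16 h incubation at 37C without CO2, fluorescent CellTiter-Fluor signal quantified.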

[7] = qHTS assay to identify small molecule antagonists of the thyroid receptor (TR) signaling pathway - cell viability counter screen (AID 743064); note: nearly all actives have a fitted effect of over 50% in size; note: potency is the fitted concentration of half-maximal effect
How it was run: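 Counter screen for cytotoxicity: compound plus T3 (1 nM final) on GH3.TRE-Luc cells, 23.5 h at 37 °C, then fluorescence viability readout with CellTiter-Fluor.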

[8] = qHTS assay to identify small molecule antagonists of the thyroid receptor (TR) signaling pathway (AID 743065); note: series mostly up to about 70 µM; nearly all actives have a fitted effect of over 55% in size
How it was run: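 GH3.TRE-Luc rat pituitary cells carrying two TR response elements driving luciferase were plated for 4 h, given compound plus 1 nM T3 (final), and incubated 23.5 h at 37 C. ONE-Glo luminescence measured reporter inhibition; CellTiter-Fluor fluorescence tracked cytotoxicity.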

[9] = test system: thyroid hormone receptor (rat, GH3 cells); assay: qHTS assay to identify small molecule agonists of the thyroid receptor (TR) signaling pathway (AID 743066; calls by dose curve)
[10] = target: Estrogen receptor (Homo sapiens) (UniProt P03372); assay: qHTS assay to identify small molecule antagonists of the estrogen receptor alpha (ER-alpha) signaling pathway (AID 743069; active = well fitted curve in the direction sought with a large enough effect in the signal ratio in the repeat runs, not every such curve was filed as active; the % refers to the signal ratio)
How it was run: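 Estradiol-stimulated ER-alpha-UAS-bla HEK293 cells, 18 hr compound exposure at 37C. LiveBLAzer B/G substrate, 2 hr RT, fluorescence read.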

[11] = qHTS assay to identify small molecule antagonists of the estrogen receptor alpha (ER-alpha) signaling pathway - cell viability counter screen (AID 743074; calls by dose curve;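 note: HEK293 cells carrying ER-alpha-UAS-bla reporter stimulated with 17beta-estradiol; nearly all actives have a fitted effect of over 45% in size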)
[12] = target: Estrogen receptor (Homo sapiens) (UniProt P03372); assay: qHTS assay to identify small molecule agonists of the estrogen receptor alpha (ER-alpha) signaling pathway (AID 743075; calls by dose curve;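 note: HEK293 GripTite cells with ER-alpha and UAS-driven beta-lactamase reporter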; note: potency is the fitted concentration of half-maximal effect)
[13] = target: Estrogen receptor (Homo sapiens) (UniProt P03372); assay: qHTS assay to identify small molecule agonists of the estrogen receptor alpha (ER-alpha) signaling pathway using the BG1 cell line (AID 743079); note: nearly all actives have a fitted effect of over 20% in size; note: potency is the fitted concentration of half-maximal effect
[14] = qHTS assay to identify small molecule antagonists of the estrogen receptor alpha (ER-alpha) signaling pathway using the BG1 cell line (AID 743080; calls by dose curve;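 note: BG1 cells stimulated with 17beta-estradiol alongside compound; series mostly up to about 70 µM; nearly all actives have a fitted effect of over 25% in size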)
How it was run: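 Quantitative HTS on the Tox21 10K library: BG1 cells with endogenous ER-alpha and ERE-luciferase reporter, 17beta-estradiol stimulation, 21.5 h compound exposure, luminescence endpoint with parallel fluorescence cytotoxicity counter-read.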

[15] = qHTS assay to identify small molecule antagonists of the estrogen receptor alpha (ER-alpha) signaling pathway using the BG1 cell line - cell viability counter screen (AID 743081);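 note: compound given together with 17beta-estradiol as the ER stimulus; series mostly up to about 70 µM; nearly all actives have a fitted effect of over 45% in size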
[16] = target: Aromatase (Homo sapiens) (UniProt P11511); assay: qHTS assay to identify aromatase inhibitors (AID 743083); note: series mostly up to about 70 µM; nearly all actives have a fitted effect of over 55% in size
[17] = target: Androgen receptor (Homo sapiens) (UniProt P10275); assay: qHTS assay to identify small molecule antagonists of the androgen receptor (AR) signaling pathway (AID 743035; active = well fitted inhibition curve with a large enough effect in the signal ratio in the repeat runs, not every such curve was filed as active; the % refers to the signal ratio)
How it was run: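 HEK293 cells stably carrying UAS-beta-lactamase reporter, 2,000/well, given compounds plus R1881 agonist and incubated 16 h at 37C. LiveBLAzer B/G FRET substrate then added for 2 h at room temperature before fluorescence reading.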

[18] = target: Androgen receptor (Homo sapiens) (UniProt P10275); assay: qHTS assay to identify small molecule agonists of the androgen receptor (AR) signaling pathway (AID 743036; active = well fitted activation curve with a large enough effect in the signal ratio in the repeat runs, with a control signal flat, not every such curve was filed as active; the % refers to the signal ratio)
How it was run: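 In this Tox21 qHTS, 2,000 HEK293 AR-bla cells per well were incubated with compounds for 16 h at 37C and 5% CO2. Fluorescence intensity was recorded 2 h after adding LiveBLAzer B/G FRET substrate at room temperature.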

[19] = target: Androgen receptor (Homo sapiens) (UniProt P10275); assay: qHTS assay to identify small molecule agonists of the androgen receptor (AR) signaling pathway using the MDA cell line (AID 743040; note: nearly all actives have a fitted effect of over 20% in size)
How it was run: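 Luminescence from ONE-Glo, read after 30 min at room temperature, reflects MMTV-driven luciferase in MDA-kb2 cells (AR- and GR-responsive). Treatment lasted 16 h at 37C, 0% CO2.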

[20] = target: Androgen receptor (Homo sapiens) (UniProt P10275); assay: qHTS assay to identify small molecule antagonists of the androgen receptor (AR) signaling pathway using the MDA cell line (AID 743042; note: nearly all actives have a fitted effect of over 55% in size)
How it was run: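 MDA-kb2 cells (human breast carcinoma, stably carrying an MMTV-luciferase reporter responsive to AR and GR) were plated at 3,000 cells/well and preincubated 5 hr at 37C, then given compound plus R1881 agonist for 16 h. ONE-Glo luminescence was read.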

Sequence of Aromatase (Homo sapiens) (P11511 whole entry, looked up): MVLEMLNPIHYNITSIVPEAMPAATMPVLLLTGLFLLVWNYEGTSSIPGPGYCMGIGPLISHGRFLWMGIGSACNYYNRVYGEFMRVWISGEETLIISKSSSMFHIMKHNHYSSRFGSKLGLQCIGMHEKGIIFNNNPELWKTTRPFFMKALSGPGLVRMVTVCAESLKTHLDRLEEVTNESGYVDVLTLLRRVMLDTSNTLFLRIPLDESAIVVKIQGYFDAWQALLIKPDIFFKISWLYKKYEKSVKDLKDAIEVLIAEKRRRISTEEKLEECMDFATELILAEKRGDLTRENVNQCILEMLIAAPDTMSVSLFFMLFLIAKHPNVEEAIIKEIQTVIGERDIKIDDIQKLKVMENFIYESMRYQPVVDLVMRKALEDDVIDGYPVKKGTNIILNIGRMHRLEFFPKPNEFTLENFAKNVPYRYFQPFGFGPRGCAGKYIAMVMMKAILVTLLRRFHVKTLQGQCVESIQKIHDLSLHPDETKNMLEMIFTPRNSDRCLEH
Sequence of Estrogen receptor (Homo sapiens) (P03372 whole entry, looked up): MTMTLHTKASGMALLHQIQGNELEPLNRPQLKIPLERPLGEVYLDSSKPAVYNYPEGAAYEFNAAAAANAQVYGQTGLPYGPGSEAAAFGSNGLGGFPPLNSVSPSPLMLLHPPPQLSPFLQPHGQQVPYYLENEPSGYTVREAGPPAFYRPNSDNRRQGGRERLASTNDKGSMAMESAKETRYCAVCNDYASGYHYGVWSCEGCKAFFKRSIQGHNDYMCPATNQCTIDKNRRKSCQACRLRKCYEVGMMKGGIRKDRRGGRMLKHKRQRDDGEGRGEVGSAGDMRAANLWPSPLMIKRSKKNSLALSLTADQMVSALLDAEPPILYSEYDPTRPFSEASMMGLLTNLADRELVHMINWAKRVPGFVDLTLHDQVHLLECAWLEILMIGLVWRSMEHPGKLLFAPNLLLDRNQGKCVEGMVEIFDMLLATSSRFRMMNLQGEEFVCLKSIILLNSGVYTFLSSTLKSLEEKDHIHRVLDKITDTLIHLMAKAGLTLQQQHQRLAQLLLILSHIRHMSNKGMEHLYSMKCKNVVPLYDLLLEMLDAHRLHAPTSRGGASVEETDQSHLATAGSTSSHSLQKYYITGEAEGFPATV
Sequence of Androgen receptor (Homo sapiens) (P10275 whole entry, looked up): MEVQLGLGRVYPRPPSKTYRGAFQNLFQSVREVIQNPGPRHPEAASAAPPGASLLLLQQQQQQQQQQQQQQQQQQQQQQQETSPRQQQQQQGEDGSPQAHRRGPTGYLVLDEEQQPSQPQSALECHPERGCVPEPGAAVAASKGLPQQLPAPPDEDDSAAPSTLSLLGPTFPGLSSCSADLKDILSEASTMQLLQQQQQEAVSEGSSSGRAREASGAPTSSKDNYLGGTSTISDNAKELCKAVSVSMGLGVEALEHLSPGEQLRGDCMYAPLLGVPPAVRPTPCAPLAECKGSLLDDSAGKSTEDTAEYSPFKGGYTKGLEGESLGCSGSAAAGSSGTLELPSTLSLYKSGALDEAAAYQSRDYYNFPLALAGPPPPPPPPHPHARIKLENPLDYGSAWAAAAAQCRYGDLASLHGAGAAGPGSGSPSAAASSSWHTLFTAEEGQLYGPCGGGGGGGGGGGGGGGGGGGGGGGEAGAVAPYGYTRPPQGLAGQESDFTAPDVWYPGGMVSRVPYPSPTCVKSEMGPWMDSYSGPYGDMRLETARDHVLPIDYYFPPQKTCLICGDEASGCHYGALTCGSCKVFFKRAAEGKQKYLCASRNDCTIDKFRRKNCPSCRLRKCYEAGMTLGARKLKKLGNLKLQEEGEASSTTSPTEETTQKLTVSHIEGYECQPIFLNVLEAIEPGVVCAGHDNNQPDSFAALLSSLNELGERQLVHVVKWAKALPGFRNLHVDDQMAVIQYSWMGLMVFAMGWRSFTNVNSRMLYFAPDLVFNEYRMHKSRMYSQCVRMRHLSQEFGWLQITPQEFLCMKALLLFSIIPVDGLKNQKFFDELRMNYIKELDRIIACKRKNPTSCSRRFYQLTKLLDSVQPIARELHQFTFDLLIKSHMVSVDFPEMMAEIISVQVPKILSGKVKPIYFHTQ

SMILES	outcome [1]	Potency [2]	Potency [3]	Potency [4]	Potency [5]	Potency [6]	Potency [7]	Potency [8]	Potency [9]	Potency [10]	outcome [11]	Potency [12]	Potency [13]	Potency [14]	Potency [15]	Potency [16]	outcome [17]	Potency [18]	Potency [19]	outcome [20]
CCCCCCCC(=O)OC	inactive	inactive	inactive	inactive	inactive	inactive	inactive	inactive	inactive	inactive	inactive	inactive	inactive	inactive	inactive	inactive	–	–	–	–
FC(F)(F)c1ccc(Cl)c(Cl)c1	inactive	inactive	inactive	inactive	inactive	inactive	inactive	inactive	inactive	inactive	inactive	inactive	inactive	inactive	inactive	inactive	inactive	inactive	inactive	inactive
COc1ccc(NC(C)=O)cc1N	inactive	inactive	inactive	inactive	inactive	inactive	inactive	inactive	inactive	inactive	inactive	54.7 µM [activator] (active) and inactive	54.3 µM (active) and inactive	–	inactive	inactive	–	–	–	–
O=C(O)c1cc(O)c(O)c(O)c1	inactive	26.6 µM (active) and 30.9 µM (active)	26.6 µM (active) and 24.6 µM (active)	27.6 µM (active)	inactive	inactive	inactive and 55 µM (active)	inactive	inactive	inactive	inactive	inactive	inactive	inactive	inactive	inactive	–	–	–	–
CCCCC(CC)COC(=O)CS (configuration not stated)	inactive	inactive	inactive	inactive and 61.1 µM (active)	inactive	inactive	inactive	inactive	inactive	–	inactive	–	–	–	inactive	–	–	–	–	–
CC1CCC2CC1C2(C)C (configuration not stated)	inactive	inactive	inactive	inactive	inactive	inactive	inactive	inactive	inactive	–	inactive	–	–	–	inactive	inactive	–	–	–	–
CCC(O)OC(O)CC (configuration not stated)	inactive	inactive	inactive	inactive	inactive	inactive	inactive	inactive	inactive	inactive	inactive	inactive	inactive	inactive	inactive	inactive	–	–	–	–
OC[C@H]1O[C@@](CO)(O[C@H]2O[C@H](CO)[C@@H](O)[C@H](O)[C@H]2O)[C@@H](O)[C@@H]1O	inactive	inactive	inactive	inactive	inactive	inactive	inactive	inactive	inactive	inactive	inactive	inactive	inactive	inactive	inactive	inactive	–	–	–	–
